Screening data (PubChem BioAssay)
Compounds with a hit are over-represented: about 11% of the library has one in this group of screens.
NPSR antagonist: antagonists of human neuropeptide S receptor cAMP signaling. CHO-NPSR cells, cAMP TR-FRET, antagonist mode. AID 1461. Q6W5P4. hit rate 1% among 220,000. Potency, µM (highest dose often 38.3 µM), inactives show top-dose activity change, negative = inhibition, most hits filed as inhibitors; active means well fitted curve in the direction sought with a large enough effect; inconclusive means small, poorly fitted or top-dose-only effect, or another doubt; inactive means no such curve, though single readings can be large; an effect the other way counts as inactive or inconclusive; further: potency means the concentration at half of the fitted maximal effect; nearly all actives have a fitted effect of over 50% in size
ALDH1A1 inh: blocks purified human ALDH1A1 activity. Potency, µM (doses to about 75.3 µM), inactives show top-dose activity, negative = inhibition, hits mostly inhibitors. Purified ALDH1A1, NADH fluorescence, propionaldehyde substrate. hit rate 7.3% among 220,000. AID 1030. P00352;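 further: potency means the concentration at half of the fitted maximal effect; plate controls were no enzyme wells and a reference inhibitor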
Target sequence (P00352 whole entry, looked up): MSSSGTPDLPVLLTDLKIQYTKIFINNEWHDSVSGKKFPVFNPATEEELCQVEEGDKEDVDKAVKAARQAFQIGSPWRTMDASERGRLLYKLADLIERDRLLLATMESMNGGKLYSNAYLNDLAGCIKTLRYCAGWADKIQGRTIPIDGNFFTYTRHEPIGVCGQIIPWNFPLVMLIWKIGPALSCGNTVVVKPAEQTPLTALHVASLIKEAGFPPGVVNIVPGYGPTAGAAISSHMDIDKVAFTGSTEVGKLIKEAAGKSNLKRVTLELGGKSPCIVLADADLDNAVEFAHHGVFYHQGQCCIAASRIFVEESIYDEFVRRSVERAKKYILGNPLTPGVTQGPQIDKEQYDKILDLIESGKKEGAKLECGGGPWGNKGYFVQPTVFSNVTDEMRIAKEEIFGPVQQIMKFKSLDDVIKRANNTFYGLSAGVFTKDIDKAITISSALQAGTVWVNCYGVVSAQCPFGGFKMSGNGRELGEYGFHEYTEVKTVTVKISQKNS
IMPase Li cell: IMPase inhibition in cells with lithium potentiation | hit rate 0.35% among 210,000 | CHO-M1 cells, IP1 TR-FRET (IP-One), carbachol + lithium | Potency, µM (highest dose often 59.4 µM), inactives show top-dose activity, negative = IMPase inhibition, usual class: inhibitors; active means well fitted curve in the direction sought with a large enough effect; inconclusive means small, poorly fitted or top-dose-only effect, or another doubt; inactive means no such curve, though single readings can be large; an effect the other way counts as inactive or inconclusive;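 further: IP1 builds up when IMPase is blocked and the TR-FRET signal falls; potency means the concentration at half of the fitted maximal effect; plate controls were basal vehicle for no effect and high inhibitor control for full effect; nearly all actives have a fitted effect of over 50% in size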
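Steps: plate 2000 CHO-M1 cells per well and culture 16–30 h; add compound and lithium; incubate 30 min, 37C; add d2-IP1 tracer and Eu cryptate anti-IP1 antibody in lysis buffer; read after 10 min at room temperature.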
HPGD inh: blocks human HPGD enzyme activity | purified HPGD, NADH fluorescence kinetic, PGE2 substrate | P15428 | hit rate 4.3% among 150,000 | Potency, µM, without a hit: at the highest dose activity change, negative = inhibition, most hits filed as inhibitors; further: potency means the concentration at half of the fitted maximal effect
Target sequence (P15428 whole entry, looked up): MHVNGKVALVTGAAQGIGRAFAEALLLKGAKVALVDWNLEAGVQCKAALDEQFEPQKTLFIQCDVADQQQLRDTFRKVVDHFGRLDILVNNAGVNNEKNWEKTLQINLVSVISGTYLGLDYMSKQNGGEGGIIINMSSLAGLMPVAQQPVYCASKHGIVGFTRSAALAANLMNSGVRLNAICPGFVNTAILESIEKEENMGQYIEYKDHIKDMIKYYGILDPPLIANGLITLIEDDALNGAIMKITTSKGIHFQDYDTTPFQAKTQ
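NADH formation kinetics: reaction with 30 uM PGE2 and 1 mM NAD+ (final), 20 nM enzyme, Tris-HCl pH 8 with Tween 20, after 15 min compound preincubation at room temperature. Fluorescence change, last versus first of five reads.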
IMPase cell inh: IMPase inhibition in cells; P97697; CHO-M1 cells, IP1 accumulation, HTRF TR-FRET ratio; inhibition (IP1 accumulation), % at 46.1 µM; 120,000 tested, under 10 active; AID 901; active means well fitted curve in the direction sought with a large enough effect in the signal ratio, not every such curve was filed as active; inconclusive means small, poorly fitted or top-dose-only effect, or a change in a side signal; inactive means no such curve, though single readings can be large or run the other way; the % refers to the signal ratio;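 further: cells stimulated with carbachol in lithium chloride buffer; plate controls were DMSO basal wells for no effect and reference inhibitor wells for full effect; higher means more IMPase inhibition seen as more IP1 and lower FRET ratio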
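Measured: the HTRF emission ratio (665/620 nm) plus the 620 nm donor channel, each fitted to the Hill equation to give AC50. Cells were CHO-M1 given compounds up to 46 uM and a 30 min carbachol stimulation at 37C.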
PNC inhibitor: perinucleolar compartment assembly inhibition; PC3M PTB-GFP, PNC prevalence imaging, 16 h; hits give low values; activity change (PNC), negative = inhibition, % at 10 µM; hit rate 3.1% among 140,000;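 active means readout at or below -70, meaning at least 70% loss of cells showing the perinucleolar compartment, a nuclear body marking cancer cells; inconclusive means readout between -30 and a set limit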;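 further: plate controls were DMSO wells for no effect and camptothecin positive control wells for full effect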
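Read-out is percentage of cells bearing a perinucleolar compartment, from automated 20x imaging of fixed, Hoechst-stained PC3M PTB-GFP cells. Cells were seeded 4 h, then exposed 16 h to compound (23 nl of library stock) in duplicate plates.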
Active calls of the source: *; ? = inconclusive; . = no result shown; [ ] = remark or other dose. Unless noted, the call rests on the fitted dose curve; in most records, active means well fitted inhibition curve with a large enough effect (not every such curve was filed as active); inconclusive means small, poorly fitted or top-dose-only effect, or another doubt; inactive means no such curve, though single readings can be large or run the other way. Unless noted, on the % scale 0 is the no-effect control and ±100 the full control effect.

SMILES	NPSR antagonist	ALDH1A1 inh	IMPase Li cell	HPGD inh	IMPase cell inh	PNC inhibitor
Cc1ccc(-c2nnc(Nc3ccc(O)cc3)c3ccccc23)cc1S(=O)(=O)NC(C)(C)CO	.	.	.	.	8.7	.
Cc1ccc(C(=O)Nc2ccccc2C(=O)N2CCCCCC2)cc1	?	10.6%	.	.	.	.
CCc1c(C)sc(NC(=S)Nc2cccnc2)c1C(=O)OC	0.1%	9.46µM*	-18.5%	.	.	.
CN(C)/N=C/C=C1\CCC/C(=C/c2cccs2)C1=O	-7.1%	25.1µM*	.	.	.	.
N#CNC(=Nc1cccc(F)c1)SCc1cccc(F)c1	16.1%	6.4%	5.6%	-0.8%	.	-16.0
Cn1cnnc1SCCC(=O)Nc1ccc(Cl)cc1	11.8%[46.1 µM]	12.5%	2.1%	-3.6%	0.3	-112.6*
CC(C)(C)c1cc[n+](-c2[nH]c(=O)sc2/C=N/NC([S-])=Nc2ccccc2)cc1	7.2%	25.1µM*	.	.	.	.
Cc1oc2c(c1C(=O)c1ccc(Cl)cc1)C(=O)C(=O)c1ccccc1-2	?	?	42.7%[38.3 µM]	-26.5%	21.3	95.1
CCOC(=O)c1c(N/N=C/c2ccncc2)n[nH]c1C	-9.9%	-7.0%	1.1%	-6.9%	.	28.0
Cc1cc(F)c(F)c(C(=O)N2CCCCC2C)c1Cl (configuration not stated)	10.3%	5.6%	11.6%	.	.	.
N#Cc1cnc(SCCc2ccccc2)nc1N	-15.1%[46.1 µM]	?	6.7%[38.3 µM]	-15.4%	-1.9	-82.6*
C=CCNC(=S)NNc1nc2c(c(=O)[nH]1)C1(CCCCC1)Cc1ccccc1-2	-9.4%	12.6µM*	6.5%	?	-5.1	-13.1
O=C(NC(=S)Nc1ccccc1Cl)c1csnn1	0.1%[46.1 µM]	4.47µM*	2.1%[38.3 µM]	?	-3.5	-29.7
CCOC(=O)C(Cc1ccc(Cl)cc1Cl)c1ccno1 (configuration not stated)	-48.9%	-2.7%	19.8%	.	.	.
Cc1ccc(NC(=O)c2ccc(-c3nn(C)c(=O)c4ccccc34)cc2)cc1	-29.9%[46.1 µM]	-15.4%	35.3%[38.3 µM]	17.8µM*	-1.1	25.2
O=C(Nc1ccccc1C(=O)O)c1ccc(Cl)c(S(=O)(=O)N2CCOCC2)c1	4.0%[46.1 µM]	?	-16.9%[38.3 µM]	-18.2%	-11.9	75.7
COCCCN1C(=O)C(=O)/C(=C(/O)c2ccc(OCC(C)C)cc2C)C1c1cccnc1 (configuration not stated)	26.4%[46.1 µM]	-1.5%	?	-11.0%	?	-19.7
Brc1ccc(/C=N/n2cnnc2)s1	33.4%	.	.	.	.	.
CC(=O)c1sc(NC(=O)c2ccccc2C)nc1C	-25.3%	?	2.8%	.	.	.
c1ccc(-c2ccc(-c3nc(-c4ccncc4)no3)cc2)cc1	2.0%[46.1 µM]	2.9%	-5.7%[38.3 µM]	-19.6%	6.4	?
CC(C)C(=O)N1CCN(c2ccc([N+](=O)[O-])c(NC(C)c3ccccc3)c2)CC1 (configuration not stated)	-45.2%	22.4µM*	12.6%	-17.7%	.	-1.8
CC(=O)C1=C(C)NC(SCc2ccc(C#N)cc2)=C(C#N)C1c1ccco1 (configuration not stated)	-5.6%	22.4µM*	2.4%	-5.4%	.	?
CCOC(=O)C(=O)N=Nc1c(O)n(C)c2ccccc12	11.4%	14.1µM*	3.3%	.	.	.
S=c1[nH]nc(-c2ccco2)n1/N=C/c1c(Cl)cccc1Cl	12.4%	.	.	.	.	.
Cc1ccc(C)c(C(C)NC(=O)c2ccc(Br)o2)c1 (configuration not stated)	-2.1%	3.98µM*	-5.2%	.	.	.
SMILES	NPSR antagonist	ALDH1A1 inh	IMPase Li cell	HPGD inh	IMPase cell inh	PNC inhibitor
Cc1ccc(-c2nn3c(C)nnc3s2)cc1NC(=O)c1ccc(OC(C)C)cc1	-15.4%[46.1 µM]	12.6µM*	18.9%[38.3 µM]	1.12µM*	7.8	?
Cc1cc2c(cc1C)N(C(=O)CSc1nncn1C)C(C)(C)c1ssc(=S)c1-2	-19.1%[46.1 µM]	0.4%	12.5%	-11.3%	-8.7[0.369 µM]	?
CC(=O)N1CC(=O)N=C1SCC(=O)Nc1nc(-c2ccccc2)c(-c2ccccc2)s1	10µM*	-13.1%	-6.6%	-11.4%	.	-0.8
Cc1ccc(O)c(-c2cc(C(=O)Nc3cccnc3)[nH]n2)c1	3.9%	3.6%	.	.	.	.
CC(C)N=C1SC(CC(=O)Nc2ccccc2)C(=O)N1C(C)C (configuration not stated)	-14.3%	-2.1%	4.6%	.	.	.
Cc1ccc(Cl)cc1N1CCN(C(=O)CCS(=O)(=O)c2cccc3nonc23)CC1	-26.1%	22.4µM*	12.4%	-6.7%	-0.9	?
CCOC(=O)c1c(/N=C/C2=C(O)CCCC2=O)sc(C)c1C	-4.9%	-7.3%	-11.6%	-7.1%	.	-16.9
C=CCNC(=O)CSc1nc2cc(C(=O)OCC)ccc2n1CC	-12.5%[46.1 µM]	-4.5%	8.2%[38.3 µM]	25.1µM*	0.0	?
c1cnc(N2CCSCC2)nc1	-10.5%[46.1 µM]	12.1%	-10.0%[38.3 µM]	-2.6%	-1.2	-91.3*
COc1ccc(C2(CCN=Cc3ccc(N(C)C)cc3)CCOC(C)(C)C2)cc1 (configuration not stated)	4.5%	.	.	.	.	.
C(=N\n1cnnc1)/C1CCCCC1	8.8%[46.1 µM]	3.4%	.	.	11.3	?
COc1ccc(C(=O)C(/C=N/O)=N/Nc2ccc(F)cc2)cc1	-15.8%	14.8%	3.1%	.	.	.
O=C(/C=C/N1CCOCC1)c1ccc(-c2ccccc2)cc1	-20.8%[46.1 µM]	?	4.4%[38.3 µM]	28.2µM*	-3.8	-15.7
CCOP(=O)(OCC)C(C#N)=C1SCN(c2ccc(Cl)cc2)CS1	-8.5%[46.1 µM]	-9.7%	3.3%	20µM*	21.4	-19.7
Cc1sc2nc(CSc3ccccc3)nc(N3CCN(C)CC3)c2c1C	-11.8%	-1.3%	13.7%	-5.5%	.	27.4
Cc1ccc(-n2ncc(C(=O)N3CCc4ccccc4C3)c2NC(=O)c2ccco2)cc1C	-6.3%[46.1 µM]	1µM*	-10.9%	?	?	-7.1
Cc1cc(C=C2C(=O)c3ccccc3C2=O)c(C)n1-c1ccccc1	?	15.8µM*	7.2%[38.3 µM]	-16.6%	16.6	49.8
Cc1cc(/C=N/n2cnnc2)c(C)n1-c1ccc(Cl)cc1Cl	?	?	17.7%[38.3 µM]	-4.6%	0.9	?
Cc1ccc(-c2n[nH]c(=O)c3ccccc23)cc1S(=O)(=O)NCCN1CCOCC1	-1.4%[46.1 µM]	2.1%	-7.5%[38.3 µM]	12.6µM*	1.4	-24.0
COc1ccc(-c2cc(C(=O)Nc3cc(C)on3)no2)cc1OC	-17.7%	?	?	.	.	.
